PubChem BioAssay
Calls of active or inactive are those of the source.

Columns and labels:
[1] = anti-His antibody binders, primary screen, artefact control for SMM control protein annotation, biochemical, small-molecule microarray, 635 nm fluorescence (AID 1128); settings: anti-His Alexa647 antibody binding, higher = more signal;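 note: score merges feature fluorescence with signal-to-noise for each printed compound spot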
[2] = system: Human papillomavirus type 1a E7 protein (residues 1-88); assay: HPV1a E7 small-molecule binders, primary screen, biochemical, small-molecule microarray, residues 1-88, 635 nm (AID 1129); settings: small-molecule microarray binding, fluorescence 635 nm; higher = more signal
[3] = target: Focal adhesion kinase 1 (Homo sapiens) (UniProt Q05397); assay: small-molecule microarray binders of FAK, primary screen, biochemical, 635/667 nm fluorescence, BSA, DTT (AID 1130); settings: PTK2 binding, 635 nm fluorescence, higher = more signal;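 note: composite of spot emission at 667 nm and signal to noise over triplicate slides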
Chain of Focal adhesion kinase 1 (Homo sapiens) (Q05397 whole entry, looked up): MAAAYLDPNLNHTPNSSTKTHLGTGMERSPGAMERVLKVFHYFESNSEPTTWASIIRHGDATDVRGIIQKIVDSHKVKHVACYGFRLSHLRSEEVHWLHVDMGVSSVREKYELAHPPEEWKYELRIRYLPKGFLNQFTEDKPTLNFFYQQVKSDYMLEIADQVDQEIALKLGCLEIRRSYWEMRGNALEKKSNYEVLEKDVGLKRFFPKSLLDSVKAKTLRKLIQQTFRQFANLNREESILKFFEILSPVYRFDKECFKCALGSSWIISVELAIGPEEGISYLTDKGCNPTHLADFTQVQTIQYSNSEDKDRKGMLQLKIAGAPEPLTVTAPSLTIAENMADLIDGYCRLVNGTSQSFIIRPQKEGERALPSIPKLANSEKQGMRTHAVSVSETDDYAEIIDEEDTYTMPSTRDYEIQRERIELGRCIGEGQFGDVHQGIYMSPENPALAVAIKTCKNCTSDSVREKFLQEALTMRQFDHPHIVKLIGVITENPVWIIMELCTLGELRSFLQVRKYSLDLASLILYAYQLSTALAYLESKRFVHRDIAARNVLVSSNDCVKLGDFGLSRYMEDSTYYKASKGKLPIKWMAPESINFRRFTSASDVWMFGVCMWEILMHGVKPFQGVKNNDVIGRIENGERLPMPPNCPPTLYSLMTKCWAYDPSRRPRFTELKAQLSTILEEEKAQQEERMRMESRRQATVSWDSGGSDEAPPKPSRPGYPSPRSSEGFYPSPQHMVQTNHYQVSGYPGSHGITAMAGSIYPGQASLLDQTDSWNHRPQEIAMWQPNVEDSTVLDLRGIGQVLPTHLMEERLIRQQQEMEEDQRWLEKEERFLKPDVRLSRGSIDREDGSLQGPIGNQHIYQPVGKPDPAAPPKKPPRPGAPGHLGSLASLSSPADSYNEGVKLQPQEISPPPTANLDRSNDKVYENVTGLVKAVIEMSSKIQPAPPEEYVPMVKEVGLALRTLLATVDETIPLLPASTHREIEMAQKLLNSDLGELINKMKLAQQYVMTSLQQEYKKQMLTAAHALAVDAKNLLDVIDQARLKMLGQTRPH

[4] = system: Fibrinogen (Alexa647-labelled); assay: fibrinogen binders on compound microarrays, profiling panel, artefact control for SMM control-protein annotation, biochemical, small-molecule microarray, 635/667 nm fluorescence (AID 1131); settings: fibrinogen-A647 binding fluorescence, higher = more signal;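 note: z-score merges 667 nm fluorescence with per-spot signal-to-noise over triplicate slides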
[5] = target: Follistatin (Homo sapiens) (UniProt P19883); assay: follistatin binders on small-molecule microarrays, primary screen, biochemical, small-molecule microarray, 635/667 nm fluorescence (AID 1132); settings: FST binding, 635 nm fluorescence, higher = more signal
Chain of Follistatin (Homo sapiens) (P19883 whole entry, looked up): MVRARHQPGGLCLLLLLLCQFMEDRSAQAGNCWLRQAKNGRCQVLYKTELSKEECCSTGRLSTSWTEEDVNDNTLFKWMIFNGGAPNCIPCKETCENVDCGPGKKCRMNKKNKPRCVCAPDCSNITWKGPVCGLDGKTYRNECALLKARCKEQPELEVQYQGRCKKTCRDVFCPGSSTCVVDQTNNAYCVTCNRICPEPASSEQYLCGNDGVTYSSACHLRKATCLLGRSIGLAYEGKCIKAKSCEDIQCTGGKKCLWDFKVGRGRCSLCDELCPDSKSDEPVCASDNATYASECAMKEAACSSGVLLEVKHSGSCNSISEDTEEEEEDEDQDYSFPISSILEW

[6] = target: Fibroblast growth factor 2 (Homo sapiens) (UniProt P09038); assay: FGF2 binders on small-molecule microarrays, primary screen, biochemical, small-molecule microarray, 635/667 nm fluorescence (AID 1133); settings: small-molecule microarray binding, FGF2, fluorescence 635/667; higher = more signal
Chain of Fibroblast growth factor 2 (Homo sapiens) (P09038 whole entry, looked up): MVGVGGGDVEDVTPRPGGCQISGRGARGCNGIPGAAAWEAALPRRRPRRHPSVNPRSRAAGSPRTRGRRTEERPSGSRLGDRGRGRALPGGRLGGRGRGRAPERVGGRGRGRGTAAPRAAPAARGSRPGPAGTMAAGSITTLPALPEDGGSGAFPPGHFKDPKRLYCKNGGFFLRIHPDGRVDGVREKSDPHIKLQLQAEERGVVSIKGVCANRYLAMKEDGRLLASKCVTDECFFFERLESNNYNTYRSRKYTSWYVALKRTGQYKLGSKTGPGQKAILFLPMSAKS

[7] = mitochondrial membrane potential change in A549 cells, profiling panel, cell-based, JC-1 fluorescence, basal, 24 h, 100 nL (AID 1138); settings: higher = more signal;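 note: A549 lung adenocarcinoma cells under basal conditions with no added stimulus; test concentration not given here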
Lefty1 = Lefty1 binders on small-molecule microarrays, primary screen, biochemical, small-molecule microarray, 635/667 nm fluorescence (AID 1139); settings: small-molecule microarray binding, fluorescence 635/667; higher = more signal
[8] = system: wheat germ agglutinin (Triticum aestivum), Alexa647-labelled; assay: wheat germ agglutinin binders on compound microarrays, profiling panel, artefact control for SMM control-protein annotation, biochemical, small-molecule microarray, 635/667 nm fluorescence (AID 1140); settings: WGA-A647 binding, 635 nm fluorescence, higher = more signal;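 note: score merges 667 nm feature emission with signal to noise over triplicate slides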
[9] = target: Luciferin 4-monooxygenase (Photinus pyralis) (UniProt P08659); assay: firefly luciferase enzyme inhibitors, primary screen, biochemical, luminescence, purified enzyme, 2006 set (AID 1141); settings: SteadyGlo luminescence, 30 min, higher = more signal, called active from +8 up or from −8 down;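 note: cell-free assay with purified firefly luciferase at 100 ng per well in PBS; test concentration not given here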
Chain of Luciferin 4-monooxygenase (Photinus pyralis) (P08659 whole entry, looked up): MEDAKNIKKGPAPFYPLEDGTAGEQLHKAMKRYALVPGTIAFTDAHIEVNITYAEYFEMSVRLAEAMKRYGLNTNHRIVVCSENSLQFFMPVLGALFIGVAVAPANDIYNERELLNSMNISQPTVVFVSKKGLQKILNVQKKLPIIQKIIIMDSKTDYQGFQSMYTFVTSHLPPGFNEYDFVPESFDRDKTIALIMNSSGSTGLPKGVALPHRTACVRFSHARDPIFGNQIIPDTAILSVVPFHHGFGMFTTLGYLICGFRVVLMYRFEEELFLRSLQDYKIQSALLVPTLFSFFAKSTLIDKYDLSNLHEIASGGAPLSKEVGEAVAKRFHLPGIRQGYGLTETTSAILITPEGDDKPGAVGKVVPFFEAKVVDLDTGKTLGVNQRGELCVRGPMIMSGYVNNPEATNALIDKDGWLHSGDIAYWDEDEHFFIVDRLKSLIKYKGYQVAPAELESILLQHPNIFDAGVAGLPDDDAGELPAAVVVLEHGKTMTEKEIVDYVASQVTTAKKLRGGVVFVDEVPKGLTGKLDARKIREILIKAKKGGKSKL

Row | SMILES | composite z-score [1] | composite z-score [2] | composite z-score [3] | composite z-score [4] | composite z-score [5] | composite z-score [6] | z-score [7] | composite z-score (Lefty1) | composite z-score [8] | z-score [9]
1 | Cc1ccc(S[C@]2(C(=O)NCCN3CCOCC3)CC(=O)N(Cc3ccccc3Cl)[C@@H]2c2ccc(CO)cc2)cc1 | 1.69 | -0.516 | 0.155 | -1.85 | 0.157 | -0.536 | -0.63 | -0.188 | 0.193 | 1.58 (inactive)
2 | COc1ccc(C(=O)Nc2ccc(CN3C(=O)[C@@]4(O[C@@H](CCO)[C@H]([Si](C)(C)c5ccc(OC)cc5)[C@H]4C)c4ccccc43)cc2)cc1 | 1.42 | 0.97 | -0.0228 | 0.673 | 1.37 | 1.55 | -1.49 | 1.45 | 0.559 | -0.555 (inactive)
3 | CN1C2C=C(CCCO)C(C3C(=O)N(C(N)=O)C(=O)C32)C1c1ccc(CN2CCCC2)cc1 (stereo not given) | 0.161 | -0.697 | -0.311 | -0.929 | -0.0168 | 0.0692 | -0.637 | -0.484 | -0.0816 | 0.73 (inactive)
4 | COCCOC(=O)N1C(=O)[C@@]2(c3cc(C#CCCO)ccc31)[C@H](C(=O)N1CCN(c3ncccn3)CC1)[C@H]1C(=O)O[C@H](c3ccccc3)[C@H](c3ccccc3)N1[C@@H]2c1ccccc1OCCO | 0.475 | 1.23 | 0.868 | 0.972 | 1.35 | 0.821 | -0.778 | 0.828 | 1.04 | 1.23 (inactive)
5 | CN(C)C(=O)[C@@]1(Cc2ccccc2)N=C(c2ccc(OCCCO)cc2)O[C@H]1c1ccccc1N=[N+]=[N-] | 2.01 | 1.25 | 0.978 | 1.01 | 1.34 | 0.249 | -0.631 | 0.623 | 0.382 | -6.45 (inactive)
6 | C#CCN(CC1=CCCCC1)[C@H](c1ccccc1Br)[C@@H](O)Cc1ccccc1 | 0.646 | -0.0173 | 1.98 | -0.671 | -0.688 | -1.05 | -1.27 | -0.955 | 0.665 | -0.688 (inactive)
7 | O=C1c2ccccc2[C@](Cc2ccccc2I)(C(=O)NC2CC2)[C@H](c2ccc(CO)cc2)N1Cc1ccccc1 | -0.025 | 0.0081 | -0.186 | 0.471 | 0.885 | 1.16 | -0.194 | -0.502 | 0.322 | 0.873 (inactive)
8 | CCCCN1CC=CC23O[C@@H]4/C=C\CCC(C)OC(=O)C4[C@H]2C(=O)N(CCCCCO)[C@@H]3C1=O (stereo not given in full) | -0.383 | -0.69 | -0.883 | -0.773 | -1.13 | -0.781 | -0.175 | -0.234 | -0.245 | 0.762 (inactive)
9 | [N-]=[N+]=NCc1ccccc1C[C@]1(C(=O)NCC(O)CO)N=C(c2ccc(OCCCO)cc2)O[C@H]1c1ccccc1 (stereo not given in full) | 0.375 | -0.116 | -0.294 | -0.231 | 0.263 | -0.476 | -0.077 | -1.5 | 0.228 | -0.263 (inactive)
10 | CC(C)C[C@@H]1NC(=O)[C@H]2C[C@@H](C(=O)NCCCCCCN)[C@@H](c3ccc(O)cc3)N2C1=O | 2.99 | -0.313 | 0.496 | 0.8 | 1.32 | 0.823 | -1.06 | 0.632 | 0.0592 | -0.288 (inactive)
11 | [N-]=[N+]=Nc1ccccc1C[C@]1(C(=O)NCC(O)CO)N=C(c2ccc(OCCCO)cc2)O[C@H]1c1ccccc1N=[N+]=[N-] (stereo not given in full) | 1.58 | -0.212 | 0.0567 | 0.578 | -0.332 | -0.83 | 0.0494 | -0.435 | 0.543 | -3.26 (inactive)
12 | CC(C)N1C(=O)c2ccccc2[C@](C)(C(=O)NCc2ccccc2)[C@@H]1c1ccc(CO)cc1 | 3.09 | 0.29 | 0.239 | -1.77 | -0.24 | -0.131 | -0.39 | -0.554 | -0.444 | -1.06 (inactive)
13 | COCCOC(=O)N1C(=O)[C@@]2(c3cc(C#CCCO)ccc31)[C@H](C(=O)N1CCc3cc(OC)c(OC)cc3C1)[C@H]1C(=O)O[C@H](c3ccccc3)[C@H](c3ccccc3)N1[C@@H]2c1ccc(O)cc1 | 1.89 | 1.22 | 0.831 | 0.904 | 0.949 | 0.622 | 0.188 | 0.791 | 0.393 | -0.407 (inactive)
14 | COc1ccc([Si](C)(C)[C@H]2[C@H](CC(=O)N3Cc4ccccc4C[C@H]3CO)O[C@@]3(C(=O)N(Cc4ccc(N5CCC5=O)cc4)c4ccccc43)[C@@H]2C)cc1 | 1.72 | 1.13 | 1.12 | 0.42 | 1.33 | 1.32 | 1.11 | 1.56 | 0.104 | 0.511 (inactive)
15 | C#CCN(CC=C(C)C)[C@H](CO)c1ccccc1 | -0.237 | 0.729 | -0.122 | -0.0376 | 0.391 | 0.295 | -1.47 | -0.0431 | -0.196 | 0.648 (inactive)
16 | C[C@@]1([C@@H](NC(=O)c2ccccc2)c2ccc(-c3ccccc3)cc2)C[C@H]1C1CCCCC1 | -1.28 | -0.202 | 0.327 | -0.695 | -0.548 | -1 | -0.507 | -0.848 | 0.519 | 1.32 (inactive)
